RE007 growth inh: less growth of the S. pombe RE007 Vpr strain; AID 651644; 360,000 tested, 0.21% active; Potency, µM (highest dose often 92.2 µM), actives largely listed as inhibitors; S. pombe RE007 Vpr strain, BacTiter-Glo ATP luminescence, 24 h; active = well fitted falling curve with a large enough effect; inconclusive = small, poorly fitted or top-dose-only effect; inactive = no such curve, though single readings can be large or run the other way; note: nearly all actives have a fitted effect of over 50% in size
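Fission yeast strain RE007, carrying one chromosomally integrated HIV-1 vpr copy, was seeded at OD 0.01 in PMG+AL medium with 23 nL pinned compound. After 24 h at 30 °C and 99% humidity, viability was read by BacTiter-Glo luminescence.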
Sm TGR inh: blocks Schistosoma mansoni thioredoxin glutathione reductase | purified TGR, DTNB reduction, TNB absorbance 405 nm | Potency, µM (series often up to 114 µM), hits mostly inhibitors | 360,000 tested, 3% active | AID 485364 | Q962Y6; note: nearly all actives have a fitted effect of over 60% in size
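First, TGR (20 nM dispensed) and NADPH were mixed with compound. Second, a 15 min room-temperature incubation followed. Third, further NADPH and then DTNB were added to start the reaction. Finally, TNB absorbance was monitored kinetically.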
Tb PYK inh: blocks Trypanosoma brucei pyruvate kinase. TbPYK enzyme, Kinase-Glo Plus ATP luminescence, 45 min. Potency, µM (doses to about 76.8 µM), actives largely listed as inhibitors. 410,000 tested, 0.12% active; note: nearly all actives have a fitted effect of over 50% in size
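Screened from lowest to highest concentration, compounds were pinned into TbPYK/substrate mixtures, and ADP (130 uM final) was added. Plates sat at room temperature for 45 min prior to Kinase-Glo Plus detection by luminescence.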
LmPK inh: LmPK (Leishmania mexicana) enzyme inhibition; purified LmPK, Kinase-Glo ATP luminescence, 1 h; Potency, µM (series often up to 57.5 µM), most hits filed as inhibitors; 290,000 tested, 0.37% active; AID 1721
Target sequence (Q27686 whole entry, looked up): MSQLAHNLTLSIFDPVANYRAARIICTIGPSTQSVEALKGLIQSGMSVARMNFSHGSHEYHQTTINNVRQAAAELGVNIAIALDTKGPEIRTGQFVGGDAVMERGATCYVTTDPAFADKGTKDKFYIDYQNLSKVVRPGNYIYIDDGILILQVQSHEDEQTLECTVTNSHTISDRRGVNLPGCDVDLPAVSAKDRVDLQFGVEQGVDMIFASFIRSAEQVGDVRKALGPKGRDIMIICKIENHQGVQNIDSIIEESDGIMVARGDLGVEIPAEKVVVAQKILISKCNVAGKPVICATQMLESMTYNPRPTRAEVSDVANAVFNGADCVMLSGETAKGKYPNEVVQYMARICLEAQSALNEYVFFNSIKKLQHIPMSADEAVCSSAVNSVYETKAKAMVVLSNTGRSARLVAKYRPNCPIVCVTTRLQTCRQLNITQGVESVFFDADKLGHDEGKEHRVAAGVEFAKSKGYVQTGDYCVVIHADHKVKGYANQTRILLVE
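Purified LmPK (0.1 nM) converted ADP (0.1 mM) to ATP with PEP (0.5 mM) in imidazole buffer pH 7.2 with KCl and MgCl2, 1 h at room temperature. ATP was read by Kinase-Glo luminescence; data normalized to uninhibited and no-enzyme controls.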
Large screens that a line does not name were inactive; ! = a repeat was not active. This is a sample that favours compounds with a hit; in the whole collection about 3% have one here. Unless noted, calls come from the whole dose curve; as a rule, active = well fitted curve in the direction sought with a large enough effect; inconclusive = small, poorly fitted or top-dose-only effect, or another doubt; inactive = no such curve, though single readings can be large; an effect the other way counts as inactive or inconclusive.

CCOc1ccccc1NC(=O)C(=O)NCCc1sc(-c2cccc(F)c2)nc1C	none (no result: RE007 growth inh, LmPK inh)
O=S(=O)(c1ccc(Cl)cc1)c1snnc1-c1ccccc1	Sm TGR inh 12.6µM
Cc1nc2c(c(SCC(=O)Nc3ccccc3C(F)(F)F)n1)CCC2	none (no result: RE007 growth inh, LmPK inh)
Cc1ccc(CS(=O)(=O)c2ccc(C(=O)N3CCCCC3)cc2[N+](=O)[O-])cc1	Sm TGR inh 18µM
CC(=O)n1nc(-c2ccco2)nc1SCc1ccccc1	Sm TGR inh 32µM
CCc1ccc(NC(=O)COC(=O)/C=C/c2ccco2)cc1	none (no result: Sm TGR inh, LmPK inh)
CC(C)(C)CN1CCNC(=O)C1CC(=O)NCCc1ccccc1F (stereo not given)	Sm TGR inh 50µM
CN(C)CCCN(C(=O)CCc1ccccc1)c1nc2c(F)cccc2s1	none
COc1ccc(OC)c(NC(=O)CSc2ccc(-c3ccco3)nn2)c1	Sm TGR inh 3.55µM, Tb PYK inh inconclusive
COc1cc(O)ccc1-c1nc2ccc(Br)cn2c1Nc1ccccc1C	none (no result: RE007 growth inh, LmPK inh)
COc1ccc2[nH]c(C)c(C(=O)CN3CCOCC3)c2c1	Sm TGR inh 45µM
Cc1ccc(S(=O)(=O)NC2CCCCCCC2)cc1	none
CCCCOc1cccc(C(=O)N(Cc2ccc(Br)o2)C2CCS(=O)(=O)C2)c1 (stereo not given)	none (no result: RE007 growth inh, LmPK inh)
Cc1c(CCOC(=O)CC23CC4CC(CC(C4)C2)C3)sc[n+]1Cc1ccccc1	none
COc1ccc(C2CC(=O)N(CC(=O)Nc3ccc(C(F)(F)F)cc3)c3ccccc3S2)cc1 (stereo not given)	none (no result: RE007 growth inh, LmPK inh)
O=C(O)/C=C/C(=O)Nc1ccc(Oc2ncnc3cc(Cl)ccc23)nc1	RE007 growth inh 32µM, Sm TGR inh 8.9µM
O=C(CCOc1ccccc1)N(Cc1cccnc1)c1nc2ccc(F)cc2s1	Sm TGR inh 3.98µM (no result: RE007 growth inh, LmPK inh)
O=C(O)c1cccc(NC2=C(N3CCOCC3)C(=O)c3ccccc3C2=O)c1	Sm TGR inh 44.7µM
Cc1ncc(C[n+]2csc(CCOC(=O)CC34CC5CC(CC(C5)C3)C4)c2C)c(N)n1	Sm TGR inh 44.7µM
CCCc1cc(N2CCN(C(=O)c3ccco3)CC2)n2c(nc3ccccc32)c1C#N	Sm TGR inh 40µM
O=C(Nc1ccc(Cl)cc1)C1CCN(S(=O)(=O)c2ccc(Br)s2)CC1	none (no result: RE007 growth inh, LmPK inh)
BrCC1C[n+]2c(SCc3ccccc3)nc3sc4c(c3c2O1)CCCC4 (stereo not given)	Sm TGR inh 31.6µM
FC(F)(F)c1cc(Cc2nc3ccccc3n2C(CCc2ccccc2)c2nc3ccccc3[nH]2)cc(C(F)(F)F)c1 (stereo not given)	none (no result: Sm TGR inh, Tb PYK inh, LmPK inh)
CC(=O)c1ccc(NC(=S)Nc2ccc3cn[nH]c3c2)cc1	Sm TGR inh 20µM
N#CCCn1c(=O)c(-c2ccccc2)nc2cnc(Oc3ccccc3)nc21	none (no result: RE007 growth inh, Sm TGR inh, LmPK inh)
COc1ccc(C(=O)Sc2nncc3ccccc23)cc1	Sm TGR inh 20µM
O=C(O)c1ccc2c(c1)C(=O)N(c1cccc(C(=O)/C=C/c3ccccc3)c1)C2=O	Sm TGR inh 25.1µM
CC(=O)N(Cc1c(C#N)c2ccccc2n1C)c1ccccc1	none
CC(=O)CS(=O)(=O)c1ccc(Oc2ccc(S(=O)(=O)CC(C)=O)cc2)cc1	none
Cc1ccc(C)c(NC(=O)c2nc(Cl)ccc2Cl)c1	none
COc1ccc(-n2ncc3c(NCc4ccco4)ncnc32)cc1	Sm TGR inh 50.1µM
O=C1CCN(c2ccc([N+](=O)[O-])cc2F)CC1	Sm TGR inh 40µM
O=C(NCc1cccnc1)c1ccccc1NS(=O)(=O)c1ccc(F)cc1F	Sm TGR inh 40µM
CCC(=O)n1nc(-c2ccco2)nc1SCc1ccccc1	Sm TGR inh 8.9µM
COc1ccccc1N1C(=O)C2ON(c3ccccc3)C(c3ccc(N(C)C)cc3)C2C1=O (stereo not given)	Sm TGR inh 5µM (no result: RE007 growth inh, Tb PYK inh)
CCCc1cc(-n2ccnc2C)n2c(nc3ccccc32)c1C#N	none (no result: Sm TGR inh, LmPK inh)
COc1ccccc1-c1nc(C#N)c(N2CC(C)CC(C)C2)o1 (stereo not given)	Sm TGR inh 1.12µM
COc1ccc(C2CC(=O)N3CN(C4CCCCC4)CSC3=C2C#N)cc1 (stereo not given)	Sm TGR inh 7.94µM, Tb PYK inh 22.4µM (no result: RE007 growth inh, LmPK inh)
Cc1cccnc1NC(=S)NC(=O)/C=C/c1ccco1	RE007 growth inh inconclusive, Sm TGR inh inconclusive
COc1ccc2c(c1)CCc1c(C(=O)Nc3c(C)nn(Cc4ccccc4)c3C)noc1-2	Sm TGR inh 89.1µM!
CCC1CCCCN1S(=O)(=O)c1ccc(C(=O)Nc2sc3c(c2C(=O)NC)CCC3)cc1 (stereo not given)	Sm TGR inh inconclusive (no result: RE007 growth inh, LmPK inh)
Cc1cc(CN2CCCC(CNC(=O)c3ccc(F)cc3)C2)cc(C)c1O (stereo not given)	Sm TGR inh 35.5µM
CCOc1ccc(C(=O)N2CCn3c2nc2ccccc23)cc1	Sm TGR inh 45µM
Cc1nc(-c2ccc(Cl)cc2)oc1COC(C)(C)C(=O)O	none (no result: RE007 growth inh, Sm TGR inh, LmPK inh)
Cn1c(=O)c([N+](=O)[O-])c(NCCCn2ccnc2)c2ccccc21	none
Cc1c(C(=O)NCc2ccc(Cl)cc2)sc2nc3n(c(=O)c12)CCCCC3	Sm TGR inh 35µM, Tb PYK inh inconclusive (no result: RE007 growth inh, LmPK inh)
O=C(C1=C[C@H](c2csc3ccccc23)C[C@H](OCCCCO)O1)N1CCN(Cc2ccccc2)CC1	Sm TGR inh 18µM
O=C(COc1ccccc1)N(Cc1cccnc1)c1nc2ccc(F)cc2s1	none (no result: RE007 growth inh, LmPK inh)
Cc1cccc(-c2oc3ccccc3c2C#CCCCCO)c1	Sm TGR inh inconclusive
Cc1cc(C)n2nc3nc(N4CCCCC4)nc(-c4ccco4)c3c2n1	Sm TGR inh 1.41µM, Tb PYK inh inconclusive
O=C(CNC(=O)c1ccco1)OCc1cccc(Cl)c1	Sm TGR inh 45µM
N=C1SCC(=O)N1c1ncc(Cc2cccc(Cl)c2)s1	RE007 growth inh 17.8µM
Cn1c(=O)c(C(=O)CCl)c(N)n(Cc2ccccc2)c1=O	Sm TGR inh 7.08µM
CCCCCCCCCCCCCC[N+](C)(C)Cc1ccccc1	none (no result: RE007 growth inh, Sm TGR inh, LmPK inh)
Cc1cccc(-c2n[nH]c(=S)n2C)c1	Tb PYK inh inconclusive
NC(=O)C1c2ccccc2CCc2ccccc21	none (no result: RE007 growth inh, Sm TGR inh, LmPK inh)
CC(=O)Nc1ccccc1-c1nc2ccccc2n(C(C)C(=O)Nc2cccc(C)c2C)c1=O (stereo not given)	none (no result: RE007 growth inh, LmPK inh)
Cc1ccc(CS(=O)(=O)c2ncc(Cl)c(C(=O)Nc3nnc(C(C)C)s3)n2)cc1	Sm TGR inh 18µM
Cn1c(-c2ccccc2)n[nH]c1=S	Tb PYK inh inconclusive
Cc1c(Cl)cccc1-n1ncc(C(=O)N2CCc3ccccc3C2)c1C1CCN(C(=O)OC(C)(C)C)CC1	none (no result: RE007 growth inh, LmPK inh)
